The text below walks through data of PubChem BioAssay (EPA / NIEHS).

Calls of active or inactive are those of the source. How the source made its calls: active means hit-call score of the fitted dose curve at least 0.9, where 1 is the maximum; inactive means score below 0.9.

Read-out in one experiment: Cytochrome P450 (CYP1A1), CYP1A1 (gene 1543)
The experiment in a line: LTEA_HepaRG_CYP1A1: Life Technologies and Expression Analysis (LTEA) Assay for Cytochrome P450 (CYP1A1) using HepaRG (AID 2283454). The note with it: mRNA level, 48 h; actives raise or lower the signal. Summed up:
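qRT-PCR read-out: CYP1A1 transcript normalized to three housekeeping genes, fitted bidirectionally against 0.5% DMSO vehicle baseline. Human HepaRG cells, 48 h chemical exposure, 8-point half-log series topping at 100 uM.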
What is called AC50 is the concentration giving half of the maximal activity seen. As for `CCOC(=O)COc1cc(-n2ncc(C(F)(F)F)c(C)c2=O)c(F)cc1Cl`, the AC50 is 50 µM (active).
Regarding `Oc1ccc(C(c2ccc(O)cc2)C(Cl)(Cl)Cl)cc1`, the compound was called inactive.
The same measure, in the same setting: next, `c1ccc(Nc2ccccc2)cc1`: “inactive”.
Take `CCCOC(=O)c1ccc(C(=O)OCCC)nc1`: the AC50 was 24.8 µM (active).
As to `CCCCC(CC)COC(=O)c1ccccc1C(=O)O` (configuration not stated), the AC50 is 77.2 µM (active).
The same measure, in the same setting: next, `CCSC(=O)N(CC(C)C)CC(C)C`: 50 µM (active); `CCCCOC(=O)C(C)Oc1ccc(Oc2ccc(C(F)(F)F)cn2)cc1` (configuration not stated): 9.92 µM (active); `CCOC(=O)C(C)Oc1ccc(Oc2cnc3cc(Cl)ccc3n2)cc1` (configuration not stated): 18.5 µM (active).

Read-out in the next experiment: CFLAR gene, CFLAR (gene 8837)
The experiment in a line: LTEA_HepaRG_CFLAR: Life Technologies and Expression Analysis (LTEA) Assay for CFLAR gene using HepaRG (AID 2283455). The note with it: mRNA level, 48 h; actives raise or lower the signal. Summed up: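 HepaRG, 48 h exposure, 8-pt conc-response (100 uM top, half-log), 0.5% DMSO vehicle, duplicates. CFLAR expression by qRT-PCR; ACTB/GAPDH/POLR2A normalization; gain or loss fit vs DMSO baseline.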
Turning to `CCOC(=O)c1ccc(O)cc1`, the compound was called inactive.
The same measure, in the same setting: next, `CCCN(CCC)c1c([N+](=O)[O-])cc(C(F)(F)F)c(N)c1[N+](=O)[O-]`: “inactive”; `O=C(c1ccccc1)C1CCCCC1`: “inactive”.
On to `C=CCOC(Cn1ccnc1)c1ccc(Cl)cc1Cl` (configuration not stated), for which the AC50 was 79.2 µM (active).
`CC(C)CCCCCCc1ccc(O)cc1`: the outcome was inactive.
The same measure, in the same setting: next, `COCCO`: “inactive”; `N[C@@H](Cc1cc(I)c(Oc2ccc(O)c(I)c2)c(I)c1)C(=O)O`: “inactive”; `COc1c(Cl)ccc(Cl)c1C(=O)O`: “inactive”.
Still for that read-out and setting: next, `CCC(C)OC(=O)N1CCCCC1CCO` (configuration not stated): “inactive”; `CC(C)(C)[C@@H](O)[C@@H](Cc1ccc(Cl)cc1)n1cncn1`: “inactive”; `O=C(O)C1(C(=O)Nc2ccc(Cl)cc2Cl)CC1`: “inactive”.
Still for that read-out and setting: next, `OB(O)O`: “inactive”.
Turning to `CC(=O)[C@H]1CC[C@H]2[C@@H]3CCC4=CC(=O)CC[C@]4(C)[C@H]3CC[C@]12C`, the AC50 is 77.8 µM (active).
In the case of `CCCCC(CC)CN1C(=O)C2C3C=CC(C3)C2C1=O` (configuration not stated), the compound was called inactive.
On the same count and under the same terms, next, `CCN(Cc1c(F)cccc1Cl)c1c([N+](=O)[O-])cc(C(F)(F)F)cc1[N+](=O)[O-]`: “inactive”; `C[C@]12C[C@H](O)[C@H]3[C@@H](CCC4=CC(=O)CC[C@@]43C)[C@@H]1CC[C@@H]2C(=O)CO`: “inactive”; `C#CCOC(=O)[C@@H](C)Oc1ccc(Oc2ncc(Cl)cc2F)cc1`: “inactive”.
The same measure, in the same setting: next, `Cc1nn(C)c(Oc2ccccc2)c1C=NOCc1ccc(C(=O)OC(C)(C)C)cc1`: “inactive”; `CCOC(=O)C(C)Oc1ccc(Oc2nc3ccc(Cl)cc3o2)cc1` (configuration not stated): “inactive”; `CCOC(=O)COc1cc(-n2ncc(C(F)(F)F)c(C)c2=O)c(F)cc1Cl`: “inactive”.
Same read-out and setting: next, `Oc1ccc(C(c2ccc(O)cc2)C(Cl)(Cl)Cl)cc1`: “inactive”; `c1ccc(Nc2ccccc2)cc1`: “inactive”; `CCCOC(=O)c1ccc(C(=O)OCCC)nc1`: “inactive”.
In the case of `CCCCC(CC)COC(=O)c1ccccc1C(=O)O` (configuration not stated), the call was inactive.
Turning to `CCSC(=O)N(CC(C)C)CC(C)C`, the call was inactive.
Still for that read-out and setting: next, `CCCCOC(=O)C(C)Oc1ccc(Oc2ccc(C(F)(F)F)cn2)cc1` (configuration not stated): “inactive”.
Still for that read-out and setting: next, `CCOC(=O)C(C)Oc1ccc(Oc2cnc3cc(Cl)ccc3n2)cc1` (configuration not stated): “inactive”.

Read-out in the next experiment: Forkhead box O1 (FOXO1), FOXO1 (gene 2308)
Nature of the experiment: LTEA_HepaRG_FOXO1: Life Technologies and Expression Analysis (LTEA) Assay for Forkhead box O1 (FOXO1) using HepaRG (AID 2283456). The note with it: mRNA level, 48 h; actives raise or lower the signal. In outline: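 Readout is FOXO1 transcript level by multiplexed qRT-PCR against three housekeeping genes, curve-fitted in both directions relative to 0.5% DMSO vehicle. Human HepaRG cultures received chemicals for 48 h, up to 100 uM in half-log steps.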
`CCOC(=O)c1ccc(O)cc1`: the compound was classed as inactive.
Still for that read-out and setting: next, `CCCN(CCC)c1c([N+](=O)[O-])cc(C(F)(F)F)c(N)c1[N+](=O)[O-]`: “inactive”; `O=C(c1ccccc1)C1CCCCC1`: “inactive”.
Turning to `C=CCOC(Cn1ccnc1)c1ccc(Cl)cc1Cl` (configuration not stated), the AC50 is 78.1 µM (active).
Turning to `CC(C)CCCCCCc1ccc(O)cc1`, the compound was classed as inactive.
Turning to `COCCO`, the outcome was inactive.
In the case of `N[C@@H](Cc1cc(I)c(Oc2ccc(O)c(I)c2)c(I)c1)C(=O)O`, the result was inactive.
The same measure, in the same setting: next, `COc1c(Cl)ccc(Cl)c1C(=O)O`: “inactive”; `CCC(C)OC(=O)N1CCCCC1CCO` (configuration not stated): “inactive”.
Same read-out and setting: next, `CC(C)(C)[C@@H](O)[C@@H](Cc1ccc(Cl)cc1)n1cncn1`: “inactive”; `O=C(O)C1(C(=O)Nc2ccc(Cl)cc2Cl)CC1`: “inactive”; `OB(O)O`: “inactive”.
On to `CC(=O)[C@H]1CC[C@H]2[C@@H]3CCC4=CC(=O)CC[C@]4(C)[C@H]3CC[C@]12C`, for which the AC50 was 80.5 µM (active).
As for `CCCCC(CC)CN1C(=O)C2C3C=CC(C3)C2C1=O` (configuration not stated), the compound was classed as inactive.
Still for that read-out and setting: next, `CCN(Cc1c(F)cccc1Cl)c1c([N+](=O)[O-])cc(C(F)(F)F)cc1[N+](=O)[O-]`: “inactive”; `C[C@]12C[C@H](O)[C@H]3[C@@H](CCC4=CC(=O)CC[C@@]43C)[C@@H]1CC[C@@H]2C(=O)CO`: “inactive”; `C#CCOC(=O)[C@@H](C)Oc1ccc(Oc2ncc(Cl)cc2F)cc1`: “inactive”.
With `Cc1nn(C)c(Oc2ccccc2)c1C=NOCc1ccc(C(=O)OC(C)(C)C)cc1`, the AC50 is 2.81 µM (active).
`CCOC(=O)C(C)Oc1ccc(Oc2nc3ccc(Cl)cc3o2)cc1` (configuration not stated): the compound was called inactive.
The same measure, in the same setting: next, `CCOC(=O)COc1cc(-n2ncc(C(F)(F)F)c(C)c2=O)c(F)cc1Cl`: “inactive”.
Consider `Oc1ccc(C(c2ccc(O)cc2)C(Cl)(Cl)Cl)cc1`, for which the AC50 is 93.2 µM (active).
Consider `c1ccc(Nc2ccccc2)cc1`, for which the compound was called inactive.
Still for that read-out and setting: next, `CCCOC(=O)c1ccc(C(=O)OCCC)nc1`: “inactive”.
Same read-out and setting: next, `CCCCC(CC)COC(=O)c1ccccc1C(=O)O` (configuration not stated): “inactive”; `CCSC(=O)N(CC(C)C)CC(C)C`: “inactive”; `CCCCOC(=O)C(C)Oc1ccc(Oc2ccc(C(F)(F)F)cn2)cc1` (configuration not stated): “inactive”.
The same measure, in the same setting: next, `CCOC(=O)C(C)Oc1ccc(Oc2cnc3cc(Cl)ccc3n2)cc1` (configuration not stated): “inactive”.
